# In PubChem BioAssay AID1159580 (chemical genetic matrix, 2015):
# About 2,000 (36%) of roughly 5,500 compounds were called active. About 18% were inconclusive and are not listed. Some of the results follow. Unmarked numbers belong to inactive results. Rule as the data show it: active = normalized growth mostly below about 0.91 (no sharp cut-off); inconclusive = no clear call, values can overlap the other calls; inactive = mostly above about 0.92.
# Assay: chemical genetic growth profiling, strain panel (AID 1159580);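 also: tested at 20 µM; growth read once vehicle control cultures reached saturation at 30 °C; 1 = growth at the plate median or of vehicle wells; lower values mean less growth of the strain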
# Conditions: growth OD
# [1] = S. cerevisiae deletion strains, locus YDL101C, strain DUN1, stronger effect = lower value
# [2] = S. cerevisiae deletion strains, locus YHR030C, strain SLT2, stronger effect = lower value
compound,measurement,setting,value
CC(C)(C)c1cc(-c2cc(C(F)(F)F)[nH]n2)c2c(c1)C(C)(C)CC2,normalized growth,"S. cerevisiae deletion strains, locus YAL013W, strain DEP1, stronger effect = lower value",0.976
same,normalized growth,"S. cerevisiae deletion strains, locus YBR229C, strain ROT2, stronger effect = lower value",1
same,normalized growth,"S. cerevisiae deletion strains, locus YCL061C, strain MRC1, stronger effect = lower value",0.995
same,normalized growth,[1],1
same,normalized growth,"S. cerevisiae deletion strains, locus YDR150W, strain NUM1, stronger effect = lower value",0.874
same,normalized growth,"S. cerevisiae deletion strains, locus YEL061C, strain CIN8, stronger effect = lower value",1
same,normalized growth,"S. cerevisiae deletion strains, locus YGR078C, strain PAC10, stronger effect = lower value",1
same,normalized growth,[2],1.09
same,normalized growth,"S. cerevisiae deletion strains, locus YHR087W, strain rtc3, stronger effect = lower value",0.989
same,normalized growth,"S. cerevisiae deletion strains, locus YJR043C, strain POL32, stronger effect = lower value",0.982
same,normalized growth,"S. cerevisiae deletion strains, locus YJR075W, strain HOC1, stronger effect = lower value",0.966
same,normalized growth,"S. cerevisiae deletion strains, locus YLR039C, strain RIC1, stronger effect = lower value",0.897
same,normalized growth,"S. cerevisiae deletion strains, locus YLR058C, strain SHM2 (second series), stronger effect = lower value",1.01
same,normalized growth,"S. cerevisiae deletion strains, locus YLR085C, strain ARP6, stronger effect = lower value",1.03
same,normalized growth,"S. cerevisiae deletion strains, locus YLR262C, strain YPT6, stronger effect = lower value",0.891
same,normalized growth,"S. cerevisiae deletion strains, locus YML094W, strain GIM5, stronger effect = lower value",0.998
same,normalized growth,"S. cerevisiae deletion strains, locus YMR219W, strain ESC1, stronger effect = lower value",1
same,normalized growth,"S. cerevisiae deletion strains, locus YMR263W, strain SAP30, stronger effect = lower value",0.974
same,normalized growth,"S. cerevisiae deletion strains, locus YMR307W, strain GAS1, stronger effect = lower value",0.998
same,normalized growth,"S. cerevisiae deletion strains, locus YNL153C, strain GIM3, stronger effect = lower value",0.997
same,normalized growth,"S. cerevisiae deletion strains, locus YNL298W, strain CLA4 (second series), stronger effect = lower value",1.01
same,normalized growth,"S. cerevisiae deletion strains, locus YNL322C, strain KRE1, stronger effect = lower value",0.993
same,normalized growth,"S. cerevisiae deletion strains, locus YNR030W, strain Alg12, stronger effect = lower value",0.99
same,normalized growth,"S. cerevisiae deletion strains, locus YPL055C, strain LGE1, stronger effect = lower value",0.985
same,normalized growth,"S. cerevisiae deletion strains, locus YPL241C, strain CIN2, stronger effect = lower value",1
same,normalized growth,"S. cerevisiae deletion strains, locus YPR135W, strain CTF4, stronger effect = lower value",0.881
same,normalized growth,"S. cerevisiae strains, strain wild type, stronger effect = lower value",1.01
FC(F)(F)c1cc(-c2ccc(Cl)cc2)n[nH]1,normalized growth,"S. cerevisiae deletion strains, locus YAR019C, strain CDC15, stronger effect = lower value",0.908
same,normalized growth,"S. cerevisiae deletion strains, locus YBL105C, strain PKC1, stronger effect = lower value",0.923
same,normalized growth,"S. cerevisiae deletion strains, locus YBR135W, strain CKS1, stronger effect = lower value",0.916
same,normalized growth,"S. cerevisiae deletion strains, locus YBR136W, strain MEC1, stronger effect = lower value",0.918
same,normalized growth,"S. cerevisiae deletion strains, locus YBR160W, strain CDC28, stronger effect = lower value",0.922
same,normalized growth,"S. cerevisiae deletion strains, locus YDL017W, strain CDC7, stronger effect = lower value",0.931
same,normalized growth,"S. cerevisiae deletion strains, locus YDL028C, strain MPS1, stronger effect = lower value",0.918
same,normalized growth,[1],0.926
same,normalized growth,"S. cerevisiae deletion strains, locus YDL108W, strain KIN28, stronger effect = lower value",0.925
same,normalized growth,"S. cerevisiae deletion strains, locus YDL132W, strain cdc53, stronger effect = lower value",0.917
same,normalized growth,"S. cerevisiae deletion strains, locus YDL214C, strain PRR2, stronger effect = lower value",0.826
same,normalized growth,"S. cerevisiae deletion strains, locus YDR052C, strain DBF4, stronger effect = lower value",0.927
same,normalized growth,"S. cerevisiae deletion strains, locus YDR054C, strain cdc34, stronger effect = lower value",0.904
same,normalized growth,"S. cerevisiae deletion strains, locus YDR226W, strain ADK1, stronger effect = lower value",0.921
same,normalized growth,"S. cerevisiae deletion strains, locus YDR477W, strain SNF1, stronger effect = lower value",0.848
same,normalized growth,"S. cerevisiae deletion strains, locus YER123W, strain YCK3, stronger effect = lower value",0.789
same,normalized growth,"S. cerevisiae deletion strains, locus YER133W, strain GLC7, stronger effect = lower value",0.779
same,normalized growth,"S. cerevisiae deletion strains, locus YFL009W, strain cdc4, stronger effect = lower value",0.908
same,normalized growth,"S. cerevisiae deletion strains, locus YFL029C, strain CAK1, stronger effect = lower value",0.906
same,normalized growth,"S. cerevisiae deletion strains, locus YFR003C, strain YPI1, stronger effect = lower value",0.92
same,normalized growth,"S. cerevisiae deletion strains, locus YFR019W, strain FAB1, stronger effect = lower value",0.901
same,normalized growth,"S. cerevisiae deletion strains, locus YFR028C, strain CDC14, stronger effect = lower value",0.909
same,normalized growth,"S. cerevisiae deletion strains, locus YGR040W, strain KSS1, stronger effect = lower value",0.813
same,normalized growth,"S. cerevisiae deletion strains, locus YGR052W, strain FMP48, stronger effect = lower value",0.834
same,normalized growth,"S. cerevisiae deletion strains, locus YGR092W, strain DBF2, stronger effect = lower value",0.807
same,normalized growth,[2],0.763 (active)
same,normalized growth,"S. cerevisiae deletion strains, locus YHR079C, strain IRE1, stronger effect = lower value",0.803
same,normalized growth,"S. cerevisiae deletion strains, locus YHR082C, strain KSP1, stronger effect = lower value",0.826
same,normalized growth,"S. cerevisiae deletion strains, locus YHR205W, strain SCH9, stronger effect = lower value",0.842
same,normalized growth,"S. cerevisiae deletion strains, locus YIL147C, strain SLN1, stronger effect = lower value",0.921
same,normalized growth,"S. cerevisiae deletion strains, locus YJL095W, strain BCK1, stronger effect = lower value",0.74
same,normalized growth,"S. cerevisiae deletion strains, locus YJL128C, strain PBS2, stronger effect = lower value",0.882
same,normalized growth,"S. cerevisiae deletion strains, locus YJL157C, strain FAR1, stronger effect = lower value",0.813
same,normalized growth,"S. cerevisiae deletion strains, locus YJR016C, strain ILV3, stronger effect = lower value",0.915
same,normalized growth,"S. cerevisiae deletion strains, locus YJR066W, strain TOR1 (second series), stronger effect = lower value",0.948
same,normalized growth,"S. cerevisiae deletion strains, locus YJR066W, strain TOR1, stronger effect = lower value",0.763
same,normalized growth,"S. cerevisiae deletion strains, locus YKL048C, strain ELM1, stronger effect = lower value",0.857
same,normalized growth,"S. cerevisiae deletion strains, locus YKL067W, strain YNK1, stronger effect = lower value",0.84
same,normalized growth,"S. cerevisiae deletion strains, locus YKL101W, strain HSL1, stronger effect = lower value",0.836
same,normalized growth,"S. cerevisiae deletion strains, locus YKL193C, strain SDS22, stronger effect = lower value",0.902
same,normalized growth,"S. cerevisiae deletion strains, locus YKL203C, strain TOR2, stronger effect = lower value",0.819
same,normalized growth,"S. cerevisiae deletion strains, locus YLR113W, strain HOG1, stronger effect = lower value",0.701 (active)
same,normalized growth,"S. cerevisiae deletion strains, locus YLR133W, strain CKI1, stronger effect = lower value",0.843
same,normalized growth,"S. cerevisiae deletion strains, locus YLR403W, strain SFP1, stronger effect = lower value",0.74
same,normalized growth,"S. cerevisiae deletion strains, locus YML070W, strain DAK1, stronger effect = lower value",0.789
same,normalized growth,"S. cerevisiae deletion strains, locus YMR001C, strain CDC5, stronger effect = lower value",0.911
same,normalized growth,"S. cerevisiae deletion strains, locus YMR205C, strain PFK2 (second series), stronger effect = lower value",0.846
same,normalized growth,"S. cerevisiae deletion strains, locus YMR277W, strain FCP1, stronger effect = lower value",0.915
same,normalized growth,"S. cerevisiae deletion strains, locus YNL006W, strain LST8, stronger effect = lower value",0.935
same,normalized growth,"S. cerevisiae deletion strains, locus YNL020C, strain ARK1, stronger effect = lower value",0.841
same,normalized growth,"S. cerevisiae deletion strains, locus YNL161W, strain CBK1, stronger effect = lower value",0.913
same,normalized growth,"S. cerevisiae deletion strains, locus YNL183C, strain NPR1, stronger effect = lower value",0.756
same,normalized growth,"S. cerevisiae deletion strains, locus YNL207W, strain RIO2, stronger effect = lower value",0.897
same,normalized growth,"S. cerevisiae deletion strains, locus YNL222W, strain SSU72, stronger effect = lower value",0.91
same,normalized growth,"S. cerevisiae deletion strains, locus YNL307C, strain MCK1 (second series), stronger effect = lower value",0.853
same,normalized growth,"S. cerevisiae deletion strains, locus YOL078W, strain AVO1, stronger effect = lower value",0.903
same,normalized growth,"S. cerevisiae deletion strains, locus YOL136C, strain PFK27, stronger effect = lower value",0.803
same,normalized growth,"S. cerevisiae deletion strains, locus YOR061W, strain CKA2, stronger effect = lower value",0.869
same,normalized growth,"S. cerevisiae deletion strains, locus YOR119C, strain RIO1, stronger effect = lower value",0.826
same,normalized growth,"S. cerevisiae deletion strains, locus YOR231W, strain MKK1, stronger effect = lower value",0.747
same,normalized growth,"S. cerevisiae deletion strains, locus YOR329C, strain SCD5, stronger effect = lower value",0.912
same,normalized growth,"S. cerevisiae deletion strains, locus YPL031C, strain PHO85, stronger effect = lower value",0.824
same,normalized growth,"S. cerevisiae deletion strains, locus YPL153C, strain RAD53, stronger effect = lower value",0.829
same,normalized growth,"S. cerevisiae deletion strains, locus YPL204W, strain HRR25, stronger effect = lower value",0.798
same,normalized growth,"S. cerevisiae deletion strains, locus YPL209C, strain IPL1, stronger effect = lower value",0.916
same,normalized growth,"S. cerevisiae deletion strains, locus YPL256C, strain CLN2, stronger effect = lower value",0.677 (active)
same,normalized growth,"S. cerevisiae deletion strains, locus YPR025C, strain CCL1, stronger effect = lower value",0.917
same,normalized growth,"S. cerevisiae deletion strains, locus YPR106W, strain ISR1, stronger effect = lower value",0.901
same,normalized growth,"S. cerevisiae deletion strains, locus YPR111W, strain DBF20, stronger effect = lower value",0.892
same,normalized growth,"S. cerevisiae deletion strains, strain NNK1, stronger effect = lower value",0.902
same,normalized growth,"S. cerevisiae deletion strains, strain TSCII, stronger effect = lower value",0.911
